Measurements published in PubChem BioAssay (NCATS).
Records with an inconclusive call do not appear. A number with no mark means an inactive call. Calls of active or inactive are those of the source. Calls come from the whole dose curve; as a rule, active = well fitted curve in the direction sought with a large enough effect; inconclusive = small, poorly fitted or top-dose-only effect, or another doubt; inactive = no such curve, though single readings can be large; an effect the other way counts as inactive or inconclusive.

Assays:
[1] = BET inhibitor-based combinations targeting novel dependencies in MECOM-rearranged (r) AML: SET-2 cell line (AID 2202231); conditions: SET-2 AML cells viability, CellTiter-Glo luminescence, 48 h; viability: stronger effect = lower value, concentration not given here; note: nearly all actives have a fitted effect of over 35% in size;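 for viability: plate controls were DMSO treated cells for no effect and wells without cells for full effect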
Summary of the method: (§1)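 AML cell lines seeded at 500 cells/well, treated with 11-point dose curves for 48 h. Viability by CellTiter-Glo luminescence, normalised to DMSO and empty wells; activity expressed as AUC and per-cell-line Z-transformed AUC.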

[2] = BET inhibitor-based combinations targeting novel dependencies in MECOM-rearranged (r) AML: MV-4-11 cell line (AID 2202233); note: nearly all actives have a fitted effect of over 45% in size
Summary of the method: (§2)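 Cells at 500/well were exposed for 48 hr to MIPE v5.0 drugs as 11-point dose curves. Viability was read by CellTiter-Glo luminescence and normalized to DMSO and empty-well controls. Activity was expressed as AUC and per-cell-line Z-AUC.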

[3] = BET inhibitor-based combinations targeting novel dependencies in MECOM-rearranged (r) AML: HNT-34 cell line (AID 2202234); note: nearly all actives have a fitted effect of over 35% in size
Summary of the method: as §2

[4] = BET inhibitor-based combinations targeting novel dependencies in MECOM-rearranged (r) AML: UCSD-AML1 cell line (AID 2202235); note: nearly all actives have a fitted effect of over 40% in size
Summary of the method: as §2

[5] = BET inhibitor-based combinations targeting novel dependencies in MECOM-rearranged (r) AML: AML-191 cell line (AID 2202236; note: nearly all actives have a fitted effect of over 35% in size)
Summary of the method: as §1

[6] = BET inhibitor-based combinations targeting novel dependencies in MECOM-rearranged (r) AML: AML-194 cell line (AID 2202237; note: nearly all actives have a fitted effect of over 40% in size)
Summary of the method: as §1
Potency is the fitted concentration of half-maximal effect.

SMILES | viability [1] | Potency [2] | Potency [3] | Potency [4] | Potency [5] | Potency [6] | Potency [1]
Cc1cc(C(=O)NOCCO)c(Nc2ccc(I)cc2F)n(C)c1=O | 96.3% | 0.0295 µM (active) | 0.0468 µM (active) |  |  |  | 
CSC[C@H]1CN(Cc2c[nH]c3c(N)ncnc23)C[C@@H]1O | 110% | inactive | inactive | inactive | inactive | inactive | 
CNCCn1c(=O)c2cc(OC)c(OC)cc2c2cnc3cc4c(cc3c21)OCO4 |  | 0.0152 µM (active) | 0.0121 µM (active) | 0.0191 µM (active) | 0.0241 µM (active) | 0.0241 µM (active) | 0.0241 µM (active)
COC(=O)[C@@H]1CC2=CC(=O)CC[C@]2(C)[C@@]23O[C@@H]2C[C@@]2(C)[C@@H](CC[C@@]24CCC(=O)O4)[C@H]13 | 106% | inactive | inactive | inactive | inactive | inactive | 
CCc1cc(/C(C)=N/OCc2ccc(C3CCCCC3)c(C(F)(F)F)c2)ccc1CN1CC(C(=O)O)C1 |  | 8.33 µM (active) | inactive | inactive |  |  | 16.6 µM (active)
CC1(C(=O)O)CCC2(C)CCC3(C)C(=CC(=O)C4C5(C)CCC(OC6OC(C(=O)O)C(O)C(O)C6OC6OC(C(=O)O)C(O)C(O)C6O)C(C)(C)C5CCC43C)C2C1 (centres undefined) | 124% | inactive | inactive | inactive | inactive | inactive | 
CCN(CC)CCNC(=O)c1c(C)[nH]c(/C=C2/C(=O)Nc3ccc(-c4csc(-c5ccccc5)n4)cc32)c1C |  | 1.18 µM (active) | 26.3 µM (active) | 9.34 µM (active) | 7.42 µM (active) | 7.42 µM (active) | 9.34 µM (active)
CC1(N)CCN(c2cccnc2NC(=O)c2nc(-c3ncccc3C(F)(F)F)cnc2N)CC1 | 101% | 7.42 µM (active) | 18.6 µM (active) |  |  |  | 
O=c1cc(N2CCOCC2)oc2c(-c3ccc4c(c3)OCCO4)csc12 |  | 2.09 µM (active) | 5.25 µM (active) | 3.32 µM (active) | 5.25 µM (active) | 2.95 µM (active) | 3.32 µM (active)
CCCCCCCCCCCCCCCCCCCCCCO | 112% | inactive | inactive | inactive | inactive | inactive | 
CN(C)C(=O)COC(=O)Cc1ccc(OC(=O)c2ccc(N=C(N)N)cc2)cc1 | 115% | inactive | inactive | inactive | inactive | inactive | 
CN(C)c1cc(NC(=O)CNC(C)(C)C)c(O)c2c1C[C@H]1C[C@H]3[C@H](N(C)C)C(=O)C(C(N)=O)=C(O)[C@]3(O)C(=O)C1=C2O | 74.8% | inactive | inactive | 4.68 µM (active) | inactive |  | 
C[C@@H]1COCCN1c1cc(-c2ccnn2C)c2ccnc(-c3ccn[nH]3)c2n1 |  | 0.118 µM (active) | 0.296 µM (active) | 0.0661 µM (active) | 0.296 µM (active) | 0.332 µM (active) | 0.0833 µM (active)
CC(=NNC(=O)c1cccc(S(=O)(=O)N2CCOCC2)c1)c1cc(Cl)ccc1O |  | 7.42 µM (active) | 2.63 µM (active) | 5.25 µM (active) | 2.09 µM (active) | 4.68 µM (active) | 6.61 µM (active)
Cn1c(-c2ccccc2C(F)(F)F)nnc1C12CCC(c3noc(C4CC(F)(F)C4)n3)(CC1)CC2 | 105% | 16.6 µM (active) | inactive | inactive | inactive | inactive | 
CCCCCCCOc1ccc(CCC(N)(CO)CO)cc1C(F)(F)F |  | 14.8 µM (active) | 14.8 µM (active) | 10.5 µM (active) | 18.6 µM (active) | 14.8 µM (active) | 18.6 µM (active)
CCCCC(=O)OCC(=O)[C@]1(O)Cc2c(O)c3c(c(O)c2[C@@H](O[C@H]2C[C@H](NC(=O)C(F)(F)F)[C@H](O)[C@H](C)O2)C1)C(=O)c1c(OC)cccc1C3=O |  | 0.235 µM (active) | 1.86 µM (active) | 0.833 µM (active) | 1.66 µM (active) | 2.63 µM (active) | 4.17 µM (active)
Cc1noc(C)c1-c1ccc(-c2cc(C(N)=O)c(NC(N)=O)s2)c(O[C@H]2CCNC2)c1 | 123% | inactive | inactive | inactive | inactive | inactive | 
COC1CCC(N2C(=O)CNc3ncc(-c4ccc(C(C)(C)O)nc4)nc32)CC1 (centres undefined) |  | 3.72 µM (active) | 2.35 µM (active) | 0.525 µM (active) | 5.9 µM (active) |  | 7.42 µM (active)
